Our source for the outcome and AC50 values is PubChem BioAssay (EPA / NIEHS).

Calls of active or inactive are those of the source. Rule for the calls: active = hit-call score of the fitted dose curve at least 0.9, where 1 is the maximum; inactive = score below 0.9.

Read-out in this test: Interleukin-8 (IL8), CXCL8 (gene 3576)
The test is described as follows: BSK_LPS_IL8: BioMAP Diversity Plus: LPS Assay for Interleukin-8 (IL8) Biomarker Activity (AID 2283078). The settings on record: primary human HUVEC with PBMC; actives raise or lower the signal. As for the experimental part: BSK_LPS is a cell-based, multiplexed-readout assay that uses umbilical vein endothelium and peripheral blood mononuclear cells, a human vascular primary cell co-culture, with measurements taken at 24 hours after chemical dosing in a 96-well plate.BSK_LPS_IL8 is an assay component measured in the BSK_LPS assay. It measures IL-8 antibody related to regulation of gene expression using ELISA technology.Data from the assay component BSK_LPS_IL8 was analyzed into 1 assay endpoint. This assay endpoint, BSK_LPS_IL8, was analyzed with bidirectional fitting relative to DMSO as the negative control and baseline of activity. Using a type of binding reporter, gain or loss-of-signal activity can be used to understand changes in the signaling as they relate to the gene CXCL8. Furthermore, this assay endpoint can be referred to as a primary readout, because this assay has produced multiple assay endpoints where this one serves a signaling function. To generalize the intended target to other relatable targets, this assay endpoint is annotated to the cytokine intended target family, where the subfamily is interleukins.
The levels of cell surface (or secreted, indicated by the prefix "s") biomarker endpoints were measured by ELISA. Overt cytotoxicity to cells in confluent adherent cultures (all systems other than the BT system) was assessed by measuring total protein levels using sulforhodamine B (SRB) staining in parallel cultures at the time of biomarker measurements, indicated as SRB endpoints. For proliferation assays for adherent cell types, individual cell types are cultured at sub-confluence and relative cell numbers quantified by SRB staining at time points optimized for each system (48 h: 3C and CASM3C systems; 72 h: BT and HDF3CGF systems; 96 h: SAg system). SRB was performed by staining cells with 0.1% SRB after fixation with 10% TCA and reading wells at 560 nm.Viability and proliferation of PBMC (T cells) was quantified by Alamar Blue reduction for the SAg and BT systems. For PBMC viability (referred to as PBMC Cytotoxicity within the assay endpoint names), cells were plated (75,000/well in a 96-well plate) and then chemical samples added for 1 h before addition of activators, SEB and TSST-1 (20 ng/mL final concentration each). Cells were incubated for 90 h. Then, Alamar Blue (20 uL/well) (Invitrogen, Cat DAL1100) was added for 6 h, and the plates were read with a fluorescence microplate reader at 546/580 nm (excitation/emission). For PBMC proliferation, cells were plated and activated as above but incubated for only 16 h prior to addition of Alamar Blue. Plates were read after 6 h.
Consider `CCCCC(CC)COC(=O)CCCCCCCC(=O)OCC(CC)CCCC` (stereo not given), for which the outcome was inactive.

Broadly, the AC50 is the midpoint of the concentration-response curve, whichever way the signal moves. With `CCN(CC)CCOc1ccc(C(=C(Cl)c2ccccc2)c2ccccc2)cc1`, the AC50 is 11.3 µM (active).

Regarding `COC(=O)[C@H]1[C@H]2C[C@@H]3c4[nH]c5cc(OC)ccc5c4CCN3C[C@H]2C[C@@H](OC(=O)c2cc(OC)c(OC)c(OC)c2)[C@@H]1OC`, the outcome was inactive.

For `CSc1ccc(Oc2ccc(S(N)(=O)=O)cc2CN(C)C)cc1C`, the result was inactive.

Regarding `CC(C)c1cccc(C(C)C)c1`, the result was inactive.

For the compound `CN(C)CCCN1c2ccccc2Sc2ccc(Cl)cc21`, the AC50 was 23.9 µM (active).

In the case of `O=C(Oc1ccccc1)c1cccc(C(=O)Oc2ccccc2)c1`, the result was inactive.

As to `COC(=O)CCCC(=O)OC`, the outcome was inactive.

Consider `CC(N)=O`, for which the result was inactive.

As for `N[C@@H](Cc1c[nH]c2ccccc12)C(=O)O`, the result was inactive.

Consider `Oc1ccccc1O`, for which the result was inactive.

For `CC1=C(C)S(=O)(=O)CCS1(=O)=O`, the result was inactive.

For `CCCCC(CC)CO` (stereo not given), the outcome was inactive.

Take `CC(C)(C)c1ccccc1`: the outcome was inactive.

`S=c1[nH]c2ccccc2s1`: the result was inactive.

For the compound `Cc1c(C)c2c(c(C)c1O)CCC(C)(COc1ccc(CC3SC(=O)NC3=O)cc1)O2` (stereo not given), the AC50 was 32.1 µM (active).

Take `CN(C)CCCN(C)CCCN(C)C`: the result was inactive.

In the case of `O=C(O)c1[nH]n(-c2ccc(S(=O)(=O)O)cc2)c(=O)c1N=Nc1ccc(S(=O)(=O)O)cc1`, the outcome was inactive.

Regarding `Cc1occc(=O)c1O`, the outcome was inactive.

`NC(=Nc1ccccc1)Nc1ccccc1`: the outcome was inactive.

Take `Oc1ccc(O)cc1`: the AC50 was 30.7 µM (active).

Take `CC(=O)O`: the result was inactive.

Consider `Cc1ccc(C(C)(C)C)c(O)c1`, for which the result was inactive.

As to `O=C1CCCCC1`, the outcome was inactive.

As for `C/C=C/c1ccc(OC)cc1`, the outcome was inactive.

As for `CCc1nc(N)nc(N)c1-c1ccc(Cl)cc1`, the outcome was inactive.

In the case of `CCCCCCC(C=O)=Cc1ccccc1`, the AC50 is 30.2 µM (active).

As for `CCCC[C@H]1CN(CC2CCOCC2)C(=O)OC12CCN(C1(C)CCN(C(=O)c3c(C)ncnc3C)CC1)CC2`, the result was inactive.

With `O=C(O)CC(O)(CC(=O)O)C(=O)O`, the result was inactive.

Take `O=C(N[C@@H](c1ccccc1)[C@@H]1CCCCN1)c1cccc(C(F)(F)F)c1Cl`: the AC50 is 17.9 µM (active).

With `c1ccc2occc2c1`, the result was inactive.

For `O=C1NC(=O)C(c2ccccc2)(c2ccccc2)N1`, the outcome was inactive.

As for `NCCOCCOCCN`, the outcome was inactive.

For `C#CC(O)C(CC)CCCC` (stereo not given), the outcome was inactive.

Consider `CC(=O)CC(c1ccccc1)c1c(O)c2ccccc2oc1=O` (stereo not given), for which the result was inactive.

As to `CCCCC(CC)COP(=O)(OCC(CC)CCCC)OCC(CC)CCCC` (stereo not given), the AC50 is 5.39 µM (active).

On to `OCC(CO)n1cnc(-c2ccc(F)cc2)c1-c1ccnc(Oc2ccccc2)n1`, for which the AC50 was 0.544 µM (active).

On to `O=C(NS(=O)(=O)/C=C/c1cccs1)c1ccc(F)cc1Br`, for which the result was inactive.

For the compound `O=[Si]=O`, the outcome was inactive.

Consider `O=NO`, for which the result was inactive.
